Screening results as filed in PubChem.
Sampled rows, rich in hits. Any-hit rate of the full collection: about 8.1%.
KB-V1 MDR tox – qHTS assay for MDR1-selective chemotherapeutics: Primary screen using the drug-selected MDR subline cells KB-V1; KB-V1 MDR cells viability, CellTiter-Glo, 72 h; Potency, µM (highest dose often 46.1 µM), usual class: cytotoxic; actives 3.4% (n = 400,000); further: on the % scale 0 is the no-effect control and ±100 the full control effect; nearly all actives have a fitted effect of over 60% in size
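Cytotoxicity via CellTiter-Glo luminescence after 72 h compound exposure at 37 degrees C. Cells: drug-selected KB-V1 line, DMEM phenol-red free plus 10% FBS. Compounds tested at multiple concentrations; normalized data fitted to concentration-effect curves.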
ELG1 repair inh – qHTS screen for small molecules that inhibit ELG1-dependent DNA repair in human embryonic kidney (HEK293T) cells expressing luciferase-tagged ELG1; Potency, µM (titrated, usually from 46.1 µM), for inactives: at the top dose activity change, negative = inhibition, actives largely listed as inhibitors; HEK293T ELG1-luciferase reporter, luminescence, 16 h; DNA damage induced by 5-fluorouridine; actives 2.3% (n = 330,000); AID 504467, 2011; further: on the % scale 0 is the no-effect control and ±100 the full control effect; nearly all actives have a fitted effect of over 55% in size
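Overnight (16 hr) co-exposure of 2,000 cells/well to 5-fluorouridine and compound at 37 °C preceded detection. Luciferase was quantified via ONE-Glo luminescence; loss of signal denotes inhibition.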
KB-3-1 tox – qHTS assay for MDR1-selective chemotherapeutics: Primary screen using the parental adenocarcinoma cell KB-3-1. KB-3-1 viability, CellTiter-Glo ATP luminescence, 72 h. Potency, µM (top dose mostly 46.1 µM), hits mostly cytotoxic. actives 1.4% (n = 400,000). AID 1347075, 2019; further: on the % scale 0 is the no-effect control and ±100 the full control effect; nearly all actives have a fitted effect of over 60% in size
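Parental KB-3-1 adenocarcinoma cells in phenol-red-free DMEM with 10% FBS were pin-treated with compounds at several concentrations, incubated 72 h at 37 °C, and viability read by CellTiter-Glo luminescence; concentration-effect curves were fitted after normalization.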
SW480 rereplic – A quantitative high throughput screen for small molecules that induce DNA re-replication in SW480 colon adenocarcinoma cells; actives 1.8% (n = 340,000); Potency, µM (top dose mostly 46.1 µM), for inactives: top-dose re-replication activation, actives largely listed as activators; SW480 DNA re-replication, Hoechst DNA content imaging, 48 h; further: % of control where 0% means no effect; nearly all actives have a fitted effect of over 55% in size
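Compounds, transferred as 23 nL by pin tool, were incubated with cells for 48 hr; DNA content per nucleus was then quantified by Hoechst staining and fluorescence plate imaging.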
MCF10A rerep – A quantitative high throughput screen for small molecules that induce DNA re-replication in MCF 10a normal breast cells; Potency, µM (series often up to 46.1 µM), inactives show at the top dose activity, positive = re-replication, hits mostly activators; MCF 10A DNA re-replication, Hoechst nuclear intensity, 48 h; AID 624296, 2012; actives 2.9% (n = 350,000); further: % of control where 0% means no effect; nearly all actives have a fitted effect of over 50% in size
* = called active by the depositor; ! = a repeat was not active; [ ] = another dose, or the depositor's remark. The call rests on the fitted dose curve; in most records, active means well fitted curve in the direction sought with a large enough effect; inconclusive means small, poorly fitted or top-dose-only effect, or another doubt; inactive means no such curve, though single readings can be large; an effect the other way counts as inactive or inconclusive. Potency means the concentration at half of the fitted maximal effect.

How did CCOc1ncccc1C(=O)Nc1ccccc1C(=O)NCc1ccc2c(c1)OCO2 do in these assays?
KB-V1 MDR tox: 5.2µM*; ELG1 repair inh: inconclusive; KB-3-1 tox: inactive; SW480 rereplic: 13%; MCF10A rerep: inconclusive

What do the screens show for `O=C(NC1CCCCC1)N1CCc2ccccc2C1`?
KB-V1 MDR tox: inactive; ELG1 repair inh: -5%; KB-3-1 tox: inactive; SW480 rereplic: -1%; MCF10A rerep: -2%

What do the screens show for `N/C(Cc1ccc([N+](=O)[O-])cc1)=N\OC(=O)c1ccc([N+](=O)[O-])cc1`?
KB-V1 MDR tox: inconclusive; ELG1 repair inh: -6%; KB-3-1 tox: inactive; SW480 rereplic: -6%; MCF10A rerep: 2%

How did CCCN1CCC(NC(=S)Nc2ccc([N+](=O)[O-])cc2)CC1 do in these assays?
KB-V1 MDR tox: inactive; ELG1 repair inh: 23%; KB-3-1 tox: inactive; SW480 rereplic: -7%; MCF10A rerep: 16%

How did COc1ccc(/C=N/NC(=O)c2[nH]c3ccc(Cl)cc3c2-c2ccccc2)c(C(=O)O)c1OC do in these assays?
KB-V1 MDR tox: inactive; ELG1 repair inh: 11%; KB-3-1 tox: inactive; SW480 rereplic: 13%; MCF10A rerep: inconclusive

What do the screens show for `CCOC(=O)CNC(=O)N1CCc2ccc(NC(=O)c3ccccc3Cl)cc2C1`?
KB-V1 MDR tox: inconclusive; ELG1 repair inh: 7%; KB-3-1 tox: inactive; SW480 rereplic: -21%; MCF10A rerep: 7.3µM*

Results for CCOC(=O)C1=CCN(S(=O)(=O)c2ccc(C)cc2)C1c1ccc(Cl)c(Cl)c1 (stereo not given) ?
KB-V1 MDR tox: inactive; KB-3-1 tox: inactive

How did CCC1CCCCN1C(=O)COC(=O)c1cc(=O)[nH]c2ccccc12 (stereo not given) do in these assays?
KB-V1 MDR tox: 18µM*; ELG1 repair inh: inconclusive; KB-3-1 tox: inactive; SW480 rereplic: -5%; MCF10A rerep: 0%

Results for O=C(N/N=C/c1ccccc1Cl)c1[nH]c2ccc(Br)cc2c1-c1ccccc1 ?
KB-V1 MDR tox: 5.8µM*; ELG1 repair inh: 12%; KB-3-1 tox: inconclusive; SW480 rereplic: inconclusive; MCF10A rerep: inconclusive

What do the screens show for `Cc1ccccc1-c1nc(CN2CCC(C(=O)NCCCN3CCCC(C)C3)CC2)c(C)o1` (stereo not given)?
KB-V1 MDR tox: inactive; ELG1 repair inh: 22%; KB-3-1 tox: inactive; SW480 rereplic: 21µM*; MCF10A rerep: 7%

How did CC1CCCC(N2CCN(C(=O)c3ccc([N+](=O)[O-])cc3)CC2)C1 (stereo not given) do in these assays?
KB-V1 MDR tox: inactive; ELG1 repair inh: -13%; KB-3-1 tox: inactive; SW480 rereplic: 8.2µM*; MCF10A rerep: inconclusive

Results for Cc1cc2[nH]c3c(c[n+](C)c4ccccc34)c2cc1C ?
KB-V1 MDR tox: inactive; ELG1 repair inh: -6%; KB-3-1 tox: inconclusive; SW480 rereplic: inconclusive; MCF10A rerep: inconclusive

How did Cc1ccc(-n2c3c(cc(C(=O)Nc4ccccc4C(N)=O)c2=O)C(=O)CC(C)(C)C3)cc1 do in these assays?
KB-V1 MDR tox: inconclusive; KB-3-1 tox: inactive

What do the screens show for `CC(C)C(=O)Nc1ccc(/C=C2\C=Cc3ccccc32)cc1`?
KB-V1 MDR tox: inactive; KB-3-1 tox: inactive

How did COc1cc(/C=C/C(=O)OCC(=O)Nc2nnc(-c3ccccc3)o2)cc(OC)c1OC do in these assays?
KB-V1 MDR tox: 12µM*; ELG1 repair inh: 10%; KB-3-1 tox: inactive; SW480 rereplic: -4%; MCF10A rerep: inconclusive

What do the screens show for `Cc1cccc(-c2nsc(SCC(=O)N3CCCC3)n2)c1`?
KB-V1 MDR tox: 16µM*; ELG1 repair inh: inconclusive; KB-3-1 tox: inactive; SW480 rereplic: -4%; MCF10A rerep: 6%

What do the screens show for `CCCCCOC(=O)Cc1c(O)c2ccccc2[nH]c1=O`?
KB-V1 MDR tox: inactive; ELG1 repair inh: 16%; KB-3-1 tox: inactive; SW480 rereplic: -3%; MCF10A rerep: -1%

How did CN(Cc1ccccc1)S(=O)(=O)c1ccc(-c2cnc(C3CC3)o2)cc1 do in these assays?
KB-V1 MDR tox: inactive; KB-3-1 tox: inactive

Results for CN(C)c1ncc(S(=O)(=O)c2ccccc2)c(N)n1 ?
KB-V1 MDR tox: inactive; ELG1 repair inh: -3%; KB-3-1 tox: inactive; SW480 rereplic: 1%; MCF10A rerep: 1%

Results for CC(=O)c1cccc(NC(=O)Nc2cnn(Cc3ccc(Cl)cc3Cl)c2)c1 ?
KB-V1 MDR tox: 18µM*; ELG1 repair inh: 26µM*; KB-3-1 tox: inconclusive; SW480 rereplic: -2%; MCF10A rerep: inconclusive

Results for CC1CN(c2nc3c(c(=O)[nH]c(=O)n3C)n2Cc2ccccc2F)CC(C)O1 (stereo not given) ?
KB-V1 MDR tox: 18µM*; ELG1 repair inh: inconclusive; KB-3-1 tox: inactive; SW480 rereplic: -6%; MCF10A rerep: 0%

What do the screens show for `Cn1nc(C(F)(F)F)c(-c2ccc(Br)cc2)c1NC(=O)Nc1ccc(F)cc1F`?
KB-V1 MDR tox: inconclusive; ELG1 repair inh: inconclusive; KB-3-1 tox: inconclusive; SW480 rereplic: -1%; MCF10A rerep: 21µM*
